Test results as given in ChEMBL document CHEMBL3988442, “University of Dundee, Small-Polar-MMV Screening Library” (2021).

Tests used:
[1] = target: T1, Aspartate--tRNA(Asp/Asn) ligase (Mycobacterium tuberculosis (strain ATCC 25618 / H37Rv)) (UniProt P9WFW3); test: Assay for Asp RNA synthetase-1 from Mycobacterium tuberculosis; type: functional; set-up: scale not given: direction of the effect not stated beside the values; conditions: 30 µM; further: in the data most compounds retested in dose-response had high values
T1 sequence (whole entry): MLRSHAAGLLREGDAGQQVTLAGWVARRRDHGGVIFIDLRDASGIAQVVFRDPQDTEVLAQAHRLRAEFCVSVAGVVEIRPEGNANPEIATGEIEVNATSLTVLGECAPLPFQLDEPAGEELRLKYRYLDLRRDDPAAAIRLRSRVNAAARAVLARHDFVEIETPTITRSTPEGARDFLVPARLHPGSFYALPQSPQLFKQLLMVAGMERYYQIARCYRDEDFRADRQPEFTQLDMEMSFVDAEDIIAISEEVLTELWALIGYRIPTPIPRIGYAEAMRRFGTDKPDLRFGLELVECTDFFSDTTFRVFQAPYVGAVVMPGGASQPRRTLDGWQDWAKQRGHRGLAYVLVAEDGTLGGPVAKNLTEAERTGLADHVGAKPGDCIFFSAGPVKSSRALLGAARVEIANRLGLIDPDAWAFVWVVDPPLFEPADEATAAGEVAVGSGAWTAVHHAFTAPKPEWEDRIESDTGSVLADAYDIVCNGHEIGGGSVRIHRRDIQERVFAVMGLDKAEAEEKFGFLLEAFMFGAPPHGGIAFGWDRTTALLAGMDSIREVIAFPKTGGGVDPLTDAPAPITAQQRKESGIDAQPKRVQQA

[2] = target: Shiga toxin 2 (Escherichia coli O157:H7) (UniProt P09385+P09386); test: E. coli 0.157:H7 Shiga Toxin SOP - stx2 screening assay; type: functional; set-up: scale not given: direction of the effect not stated beside the values; conditions: 30 µM

Row | Compound | Percent Effect [1] [%] | Percent Effect [2] [%]
1 | Cc1noc(C)c1CN(C)CCC(=O)N1CCc2sccc2C1 | 5.92 | -16
2 | COc1cccc2ccn(CCC(=O)N3CCCC(C(=O)O)C3)c12 (stereo not given) | 9.22 | -2.31
3 | O=C1CCCc2cc(-c3csc(CCN4CCOC4=O)n3)ccc2N1 | -6.83 | -35.7
4 | COCCN1CCN(CCCS(C)(=O)=O)CC1C (stereo not given) | -5.8 | -23.7
5 | Cn1ccnc1CN1CCC2(CC1)CC(NC(=O)c1ccccn1)CO2 (stereo not given) | 2.38 | -19.4
6 | COc1ccc(C2=C(C)C(N3CCc4ccccc4C3)=NS2(=O)=O)cc1 | 2.67 | -90
7 | CSCc1cccc(S(=O)(=O)NCCCN2CCOCC2)c1 | 13.9 | -32.1
8 | CC1CN(Cc2noc(C3CC3)n2)CCN1Cc1nccn1C (stereo not given) | -4.25 | -11.1
9 | CC(C)(C)C(=O)N1C[C@H](c2ccsc2)[C@H]2CN(Cc3cccs3)CC[C@H]21 | -0.28 | -20.2
10 | CC(C)C(=O)N1CCN(C(=O)CCc2nnc(-c3ccccc3)o2)CC1 | 1.17 | -3.74
11 | Cn1ccnc1CN1CCN(CC(O)c2cccc(F)c2)CC1 (stereo not given) | 1.53 | 14
12 | COc1cccc(OC)c1CN1CCC2(CC(Nc3ccncn3)C2)C1 (stereo not given) | 3.04 | 0.472
13 | O=C(c1ccccn1)N1CCN(c2ccc(-c3cccnc3)nn2)CC1 | -6.42 | -48.3
14 | CC(C)Oc1ncccc1CNC(=O)N1CCC(C(N)=O)C1 (stereo not given) | -4.37 | 30.9
15 | O=C(Cc1n[nH]c2ccccc12)N1CCC(Nc2cccnn2)CC1 | 2.78 | -16.9
16 | CN(C)CC1CN(Cc2csc(C3CCCC3)n2)CCO1 (stereo not given) | 1.38 | 14.5
17 | CCn1cc(C(=O)NCc2csc(Br)c2)cn1 | -3.16 | 6.72
18 | CC(NC(=O)N1CCC(n2cncn2)CC1)c1ccc(F)cc1F (stereo not given) | -3.4 | 7.64
19 | CN1CCN(Cc2nc3ccccc3[nH]2)[C@H]2CS(=O)(=O)C[C@H]21 | 8.03 | -6.1
20 | Cc1noc(C)c1-c1cccc(CC2CCN(C(=O)CCC(=O)O)C2)n1 (stereo not given) | -0.313 | -17.7
21 | CCc1nnc2n1CCN(C(=O)c1ccc(C(F)(F)F)nc1C)C2 | 1.43 | -8.18
22 | CN1N=C(C(=O)N(Cc2ccco2)C2CC2)CCC1=O | -2.73 | 1.36
23 | Cn1ncc2c(=O)[nH]c(N3CCN(C(=O)c4ccsc4)CC3)nc21 | 1.3 | 13.3
24 | CSc1ccc(S(=O)(=O)N2CCCCC2CCNC(C)=O)cc1 (stereo not given) | 7.57 | -4.85
25 | CC1CN=C(N2CCN(C(=O)Nc3nc(-c4ccccc4)ns3)CC2)S1 (stereo not given) | 3.62 | -38.1

Row | Compound | Percent Effect [1] [%] | Percent Effect [2] [%]
26 | CC(C)C(=O)N1CCN(Cc2csc(-c3ncccn3)n2)CC1 | -4.22 | 0.445
27 | COc1cc(C)nc(N2CCN(C(=O)c3ccccc3C)CC2)n1 | 6.7 | 3.55
28 | O=C(CSC1=NS(=O)(=O)c2cc(F)ccc2N1)c1ccc(Cl)cc1 | 5.12 | -0.176
29 | CN(C)S(=O)(=O)N1CC[C@]2(C[C@H](Oc3ncccc3F)CO2)C1 | 2.03 | 2.42
30 | NS(=O)(=O)Cc1ccc(CNC(=O)NCC2CCOC2)cc1 (stereo not given) | -4.55 | 26.9
31 | CCOc1ccnc(N2CCN(C(=O)c3cccnc3O)CC2)n1 | -5.14 | 6.95
32 | CN1CCN(c2ncccc2CNc2ncccc2C#N)CC1 | 3.68 | 2.01
33 | CN(Cc1nnc(C2CC2)n1C)C1CCN(Cc2ccccc2F)C1 (stereo not given) | -3.49 | -40.3
34 | COc1ccc(C(=O)N2CCCCC2Cn2cccn2)c(F)c1 (stereo not given) | 3.52 | -7.04
35 | CCC1=N[C@@]2(CC[C@@H]3CN(CC4CC4)C[C@@H]32)C(=O)N1C | -1.79 | 6.84
36 | CCN1CCN(C(=O)c2cc(C(=O)OC)nn2-c2ccccc2)CC1 | 2.94 | 26.1
37 | COCCn1cc(C(=O)N2CCCC2c2cc(C)no2)ccc1=O (stereo not given) | -2.11 | 3.38
38 | Cn1nc2c(cc1=O)CN(Cc1nnc(C3CC3)o1)CC2 | 47.1 | -53.6
39 | c1ccc(OC[C@]23COC[C@H]2CN(c2ncccn2)C3)nc1 | 1.95 | -23.2
40 | Cc1cccnc1NC(=O)C(C)Cn1nc(C(F)(F)F)cc1C (stereo not given) | -2.9 | -1.69
41 | COCCN1CC(C(=O)NCc2ccnc(-n3cccn3)c2)CC1=O (stereo not given) | -0.544 | -36.8
42 | CC(O)CNC(=O)NCc1cccnc1OC1CCCC1 (stereo not given) | -4.34 | -12.4
43 | COc1ccc(C(C)=O)c(OCC(=O)NC(C)c2ccc(F)cc2)c1 (stereo not given) | -4.39 | -1.68
44 | Cc1cnn(C2CCCN(C(=O)c3sccc3-n3cnnn3)C2)c1 (stereo not given) | -2.01 | -40.9
45 | Cc1ccc(CS(=O)(=O)N2CC[C@H]3[C@H]2CCN3C)cc1 | -3.51 | -4.23
46 | Cc1ccc(S(=O)(=O)Nc2ccc(=O)n(C)c2)cc1 | 26.8 | -7.78
47 | CC(C)Oc1cc(N2C[C@@H](C)O[C@@H](C)C2)nc(N)n1 | -0.457 | 0.94
48 | CC(NCc1ccc(F)cc1)c1ccc(OCC(=O)NC2CC2)cc1 (stereo not given) | 0.888 | -19.1
49 | c1cncc(COCC2CN(Cc3ccco3)Cc3ccnn3C2)c1 (stereo not given) | 1.51 | -12.8
50 | CCCNC(=O)c1ccc2c(c1)C(=O)N(CC(C)C)C2=O | 1.59 | 3.24
